In PubChem BioAssay (EPA / NIEHS):
Inconclusive results are not listed. Activity calls are given as the source filed them. The calls were made as follows, unless noted: active = hit-call score of the fitted dose curve at least 0.9, where 1 is the maximum; inactive = score below 0.9.

Experiments:
[1] = molecular target: Retinoic acid receptor RXR-alpha (Homo sapiens) (UniProt P19793); assay: ATG_RXRa_TRANS: Attagene TRANS-FACTORIAL HepG2 Assay for human Retinoid X Receptor alpha (RXRa) (AID 2283012; active = hit-call score of the fitted dose curve at least 0.9, where 1 is the maximum)
Outline: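 Chimeric NR-GAL4 trans-activation in HepG2, 24 h treatment; reporter transcripts quantified by fluorescence on capillary electrophoresis, analysed for upward change from DMSO.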

[2] = read-out: E-selectin (Homo sapiens) (UniProt P16581); assay: BSK_3C_Eselectin: BioMAP Diversity Plus: 3C Assay for Eselectin Biomarker Activity (AID 2283015); conditions: primary human endothelial cells (HUVEC); actives raise or lower the signal
Outline: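 HUVEC, 3C stimulation; compound exposure 24 h; E-selectin by ELISA; gain- or loss-of-signal fitted bidirectionally vs DMSO baseline.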

[3] = read-out: Interleukin-1 alpha (IL1a), IL1A (gene 3552); assay: BSK_BE3C_IL1a: BioMAP Diversity Plus: BE3C Assay for Interleukin-1 alpha (IL1a) Biomarker Activity (AID 2283016); conditions: primary human bronchial epithelial cells; actives raise or lower the signal
Outline: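 Measured in human lung primary bronchial epithelial cells: IL-1a by ELISA at 24 h after dosing, with bidirectional fitting against DMSO.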

[4] = read-out: Monocyte Chemoattractant Protein-1 (MCP1), CCL2 (gene 6347); assay: BSK_3C_MCP1: BioMAP Diversity Plus: 3C Assay for Monocyte Chemoattractant Protein-1 (MCP1) Biomarker Activity (AID 2283017); conditions: primary human endothelial cells (HUVEC); actives raise or lower the signal
Outline: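 HUVEC, 3C system; 24 h chemical exposure; MCP-1 by ELISA; bidirectional curve fit vs DMSO baseline.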

[5] = read-out: Monocyte Chemoattractant Protein-1 (MCP1), CCL2 (gene 6347); assay: BSK_4H_MCP1: BioMAP Diversity Plus: 4H Assay for Monocyte Chemoattractant Protein-1 (MCP1) Biomarker Activity (AID 2283018); conditions: primary human endothelial cells (HUVEC); actives raise or lower the signal
Outline: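 Primary human umbilical vein endothelium is exposed to chemical for 24 h before MCP-1 is assayed by ELISA. Concentration-response fitted bidirectionally relative to DMSO.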

[6] = read-out: Human Leukocyte Antigen - DR isotype (HLADR), HLA-DRA (gene 3122); assay: BSK_3C_HLADR: BioMAP Diversity Plus: 3C Assay for Human Leukocyte Antigen - DR isotype (HLADR) Biomarker Activity (AID 2283019); conditions: primary human endothelial cells (HUVEC); actives raise or lower the signal
Outline: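 HUVEC, 3C stimulation, 24 h post-dose; HLA-DR by ELISA; bidirectional curve fit vs DMSO baseline; gain or loss of signal scored.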

[7] = read-out: Interleukin-8 (IL8), CXCL8 (gene 3576); assay: BSK_3C_IL8: BioMAP Diversity Plus: 3C Assay for Interleukin-8 (IL8) Biomarker Activity (AID 2283020); conditions: primary human endothelial cells (HUVEC); actives raise or lower the signal
Outline: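 Using DMSO-treated wells as the baseline, bidirectional curve fitting was applied to ELISA-measured IL-8 from human umbilical vein endothelial cultures sampled 24 h after compound addition.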

[8] = molecular target: human Vitamin D Receptor (VDR), VDR (gene 7421) (UniProt P11473); assay: ATG_VDR_TRANS: Attagene TRANS-FACTORIAL HepG2 Assay for human Vitamin D Receptor (VDR) (AID 2283022; active = hit-call score of the fitted dose curve at least 0.9, where 1 is the maximum)
Outline: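 RT-PCR/capillary electrophoresis read-out of reporter mRNA induction in transiently transfected HepG2; 24 h dosing; chimeric NR-Gal4 (TRANS format); gain-of-signal fit against DMSO baseline.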

[9] = BSK_3C_SRB: Viability Assessment in the BioMAP Diversity Plus: 3C Assay (AID 2283023); conditions: primary human endothelial cells (HUVEC);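 also: cells read 24 h after compound dosing; fitted both ways against DMSO so a hit may be signal rise or drop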
Outline: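 HUVEC, 24 h post-dose; 10% TCA fix, 0.1% SRB stain, A560 nm. Bidirectional curve fit vs DMSO negative control.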

[10] = read-out: Matrix Metallopeptidase 1 (MMP1), MMP1 (gene 4312); assay: BSK_BE3C_MMP1: BioMAP Diversity Plus: BE3C Assay for Matrix Metallopeptidase 1 (MMP1) Biomarker Activity (AID 2283024); conditions: primary human bronchial epithelial cells; actives raise or lower the signal
Outline: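 In this multiplexed primary-cell system, human bronchial epithelium received chemicals for 24 h before an ELISA for MMP1. Values reflect bidirectional fits normalised to the DMSO baseline.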

[11] = BSK_3C_Vis: BioMAP Diversity Plus: 3C Assay for Morphology Visualization (AID 2283025); conditions: primary human endothelial cells (HUVEC);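 also: fitted both ways so gain or loss versus DMSO counts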;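 as to AC50: light microscopy image of cell morphology used as background control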
Outline: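 Light-microscopy morphology readout, 24 h exposure, human primary umbilical vein endothelium; analysed relative to DMSO with bidirectional fitting.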

[12] = read-out: Pselectin, SELP (gene 6403); assay: BSK_4H_Pselectin: BioMAP Diversity Plus: 4H Assay for Pselectin Biomarker Activity (AID 2283026); conditions: primary human endothelial cells (HUVEC); actives raise or lower the signal
Outline: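 Bidirectional fits against DMSO gave the endpoint. Cells: primary human umbilical vein endothelium, chemical-treated for 24 h before ELISA detection of P-selectin.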

[13] = BSK_4H_SRB: Viability Assessment in the BioMAP Diversity Plus: 4H Assay (AID 2283027); conditions: primary human endothelial cells (HUVEC);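 also: cells exposed to compound for 24 h before staining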;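 as to AC50: curves fitted both ways versus DMSO so AC50 may be loss or gain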
Outline: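 Cytotoxicity readout: sulforhodamine B (0.1%) staining of total protein after 10% TCA fixation, measured at 560 nm in human umbilical vein endothelium at 24 h. DMSO set the baseline; fitting was bidirectional.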

[14] = BSK_BE3C_SRB: Viability Assessment in the BioMAP Diversity Plus: BE3C Assay (AID 2283028); conditions: primary human bronchial epithelial cells;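 as to AC50: fitted both ways so AC50 may mark signal gain or loss versus DMSO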
Outline: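 Primary human bronchial epithelium; chemical dosing, 24 h; 10% TCA fix, 0.1% SRB stain, A560; bidirectional fit vs DMSO baseline.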

[15] = read-out: Thrombomodulin, THBD (gene 7056); assay: BSK_3C_Thrombomodulin: BioMAP Diversity Plus: 3C Assay for Thrombomodulin Biomarker Activity (AID 2283029); conditions: primary human endothelial cells (HUVEC); actives raise or lower the signal
Outline: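 In a multiplexed primary-cell system, human umbilical vein endothelium received chemical and was assayed 24 h later for thrombomodulin by ELISA. Parallel cultures were SRB-stained (0.1% SRB after 10% TCA fixation, read at 560 nm) to flag cytotoxicity.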

[16] = read-out: Urokinase-type plasminogen activator receptor (uPAR), PLAUR (gene 5329); assay: BSK_4H_uPAR: BioMAP Diversity Plus: 4H Assay for Urokinase-type plasminogen activator receptor (uPAR) Biomarker Activity (AID 2283030); conditions: primary human endothelial cells (HUVEC); actives raise or lower the signal
Outline: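 HUVEC, 24 h post-dose; uPAR by ELISA; bidirectional fit vs DMSO baseline.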

[17] = molecular target: human Retinoid X Receptor beta (RXRb), RXRB (gene 6257) (UniProt P28702); assay: ATG_RXRb_TRANS: Attagene TRANS-FACTORIAL HepG2 Assay for human Retinoid X Receptor beta (RXRb) (AID 2283013; active = hit-call score of the fitted dose curve at least 0.9, where 1 is the maximum)
Outline: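 After a 24 h incubation with test chemical, transfected HepG2 cells carrying NR-Gal4 fusions and GAL4-UAS reporter transcription units yield RNA whose reporter cDNA is FAM-labelled, HpaI-cut and sized by capillary electrophoresis; increases over DMSO are scored.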

[18] = read-out: Monokine induced gamma interferon (MIG), CXCL9 (gene 4283); assay: BSK_3C_MIG: BioMAP Diversity Plus: 3C Assay for Monokine induced gamma interferon (MIG) Biomarker Activity (AID 2283021); conditions: primary human endothelial cells (HUVEC); actives raise or lower the signal;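 as to AC50: MIG protein level measured by immunoassay in the treated endothelial cultures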
Outline: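 ELISA-measured MIG in dosed HUVEC 3C cultures at 24 h, analysed by bidirectional fitting with DMSO defining baseline activity.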

Measured: AC50

Sequence of E-selectin (Homo sapiens) (P16581 whole entry, looked up): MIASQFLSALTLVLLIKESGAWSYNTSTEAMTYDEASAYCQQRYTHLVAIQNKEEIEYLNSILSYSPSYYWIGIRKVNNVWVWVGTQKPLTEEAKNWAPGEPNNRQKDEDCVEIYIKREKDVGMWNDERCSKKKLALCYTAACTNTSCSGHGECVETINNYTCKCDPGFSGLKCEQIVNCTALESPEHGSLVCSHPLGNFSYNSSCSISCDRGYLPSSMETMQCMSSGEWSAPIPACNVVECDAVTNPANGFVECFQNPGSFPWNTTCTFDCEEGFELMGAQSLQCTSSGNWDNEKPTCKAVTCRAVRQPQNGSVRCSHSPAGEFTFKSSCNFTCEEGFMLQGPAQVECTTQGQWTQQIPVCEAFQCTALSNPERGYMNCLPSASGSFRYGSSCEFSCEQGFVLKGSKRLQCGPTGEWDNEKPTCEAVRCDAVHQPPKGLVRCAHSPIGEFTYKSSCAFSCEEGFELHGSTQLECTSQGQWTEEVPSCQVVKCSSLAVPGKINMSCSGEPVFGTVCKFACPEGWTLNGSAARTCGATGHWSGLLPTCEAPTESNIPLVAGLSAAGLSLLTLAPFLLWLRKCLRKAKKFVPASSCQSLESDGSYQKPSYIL
Sequence of human Retinoid X Receptor beta (RXRb), RXRB (gene 6257) (P28702 whole entry, looked up, the tested form may be a part): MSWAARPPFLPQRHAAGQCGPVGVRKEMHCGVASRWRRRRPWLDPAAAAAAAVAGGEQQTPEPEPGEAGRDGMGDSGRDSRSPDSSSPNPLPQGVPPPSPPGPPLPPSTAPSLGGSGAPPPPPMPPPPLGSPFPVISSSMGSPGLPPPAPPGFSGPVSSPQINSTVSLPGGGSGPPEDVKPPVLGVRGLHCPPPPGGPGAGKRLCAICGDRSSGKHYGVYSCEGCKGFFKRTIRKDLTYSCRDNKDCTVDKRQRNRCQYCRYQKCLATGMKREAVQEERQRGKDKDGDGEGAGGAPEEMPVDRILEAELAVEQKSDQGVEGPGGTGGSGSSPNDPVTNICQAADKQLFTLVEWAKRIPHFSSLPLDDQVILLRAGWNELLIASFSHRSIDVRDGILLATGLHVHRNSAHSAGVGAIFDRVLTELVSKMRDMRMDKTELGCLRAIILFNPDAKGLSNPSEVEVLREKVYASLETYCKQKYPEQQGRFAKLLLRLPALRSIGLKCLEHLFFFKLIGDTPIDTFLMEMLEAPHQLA
Sequence of human Vitamin D Receptor (VDR), VDR (gene 7421) (P11473 whole entry, looked up, the tested form may be a part): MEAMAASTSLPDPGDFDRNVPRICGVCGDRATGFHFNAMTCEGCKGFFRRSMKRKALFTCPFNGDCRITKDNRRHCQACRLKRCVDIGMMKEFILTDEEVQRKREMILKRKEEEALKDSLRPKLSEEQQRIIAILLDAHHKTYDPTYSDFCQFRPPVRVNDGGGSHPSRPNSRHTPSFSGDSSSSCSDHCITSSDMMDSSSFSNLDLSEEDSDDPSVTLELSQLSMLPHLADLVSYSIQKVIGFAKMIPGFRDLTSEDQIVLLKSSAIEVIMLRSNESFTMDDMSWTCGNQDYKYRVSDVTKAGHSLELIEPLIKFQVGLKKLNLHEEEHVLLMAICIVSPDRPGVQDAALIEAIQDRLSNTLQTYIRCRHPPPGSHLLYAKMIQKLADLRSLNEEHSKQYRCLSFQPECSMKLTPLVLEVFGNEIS
Sequence of Retinoic acid receptor RXR-alpha (Homo sapiens) (P19793 whole entry, looked up, the tested form may be a part): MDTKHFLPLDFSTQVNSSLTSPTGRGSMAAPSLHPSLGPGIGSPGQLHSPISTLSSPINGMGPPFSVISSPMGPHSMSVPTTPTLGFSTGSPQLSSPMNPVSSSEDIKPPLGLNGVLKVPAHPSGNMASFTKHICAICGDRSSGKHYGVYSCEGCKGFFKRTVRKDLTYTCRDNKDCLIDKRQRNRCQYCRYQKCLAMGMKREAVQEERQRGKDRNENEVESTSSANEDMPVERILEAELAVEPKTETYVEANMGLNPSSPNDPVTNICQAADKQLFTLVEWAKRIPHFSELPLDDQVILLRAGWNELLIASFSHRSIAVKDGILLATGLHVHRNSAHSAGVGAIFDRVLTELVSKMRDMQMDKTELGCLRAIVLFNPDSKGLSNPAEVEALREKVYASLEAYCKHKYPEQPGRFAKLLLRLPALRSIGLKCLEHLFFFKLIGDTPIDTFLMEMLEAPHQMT

Cc1oc2c(NC(=O)c3c(Cl)cccc3Cl)cccc2c1C(C)(C)O
inactive: [1] | [4] | [5] | [7] | [8] | [14] | [16]
active: [2] 13 µM | [3] 23.6 µM | [6] 21.8 µM | [9] 25 µM | [10] 14.3 µM | [11] 20.7 µM | [12] 13.2 µM | [13] 15 µM | [15] 11.8 µM

OCCO
not listed: [18]
inactive: all other assays above

CCN(CC)C(=O)c1cc(S(=O)(=O)Cc2ccccc2)c(N2CCC(c3ccccc3)CC2)cc1N(CC)CCN(C)C
active: [2] 27.2 µM | [3] 9.53 µM | [4] 10.4 µM | [5] 18.7 µM | [6] 6.27 µM | [7] 13.8 µM | [9] 5.18 µM | [11] 6.48 µM | [12] 7.87 µM | [13] 19.2 µM | [14] 11 µM | [15] 4.43 µM | [16] 19.8 µM

C[C@]12CC[C@@H]3c4ccc(O)cc4CC[C@H]3[C@@H]1CCC2=O
active: [6] 31.7 µM | [10] 3.97 µM
not listed: [8] | [17] | [18]
inactive: all other assays above

CC1=CC(=O)/C(=C(/C)O)C(=O)O1
not listed: [1] | [18]
inactive: all other assays above

CCOC(=O)O[C@H](C)OC(=O)c1ccc2c(c1)cc(C(=O)NC1CCN(C(C)C)CC1)n2Cc1cc(-c2ccc(Cl)s2)on1
active: [2] 7.05 µM | [3] 11 µM | [4] 6.56 µM | [5] 5.27 µM | [6] 7.08 µM | [7] 6.77 µM | [9] 5.03 µM | [11] 5.3 µM | [12] 6.95 µM | [13] 5.07 µM | [14] 6.07 µM | [16] 7.66 µM
inactive: [15]

COc1cccc([C@H](O)C2CCN(CCc3ccc(F)cc3)CC2)c1OC
active: [12] 6.42 µM | [16] 0.228 µM
not listed: [17] | [18]
inactive: all other assays above

CCCCCCCCOC(=O)c1cc(O)c(O)c(O)c1
active: [2] 38.8 µM | [3] 33.4 µM | [4] 31.8 µM | [5] 8.64 µM | [6] 15.3 µM | [7] 30.8 µM | [8] 55 µM | [9] 20 µM | [10] 33.5 µM | [11] 37.5 µM | [12] 17.8 µM | [13] 15.1 µM | [14] 33.6 µM | [16] 37.7 µM
inactive: [1] | [17] | [15]

CCCOC(=O)c1cc(O)c(O)c(O)c1
not listed: [1] | [10] | [18]
inactive: all other assays above

Cc1c2ccccc2c(C)c2c1ccc1ccccc12
active: [17] 15 µM | [4] 5.5 µM | [5] 13 µM | [6] 14.3 µM | [7] 35.9 µM | [9] 13.4 µM | [11] 13.7 µM | [12] 14.7 µM | [13] 18.8 µM | [16] 14 µM
inactive: [2] | [3] | [18] | [14] | [15]

CN1C(=O)N(c2ccccc2Br)Cc2cnc(Nc3ccc4c(c3)OCC(CO)O4)nc21 (stereo unspecified)
inactive: [15]
active: [2] 15.2 µM | [3] 2.57 µM | [4] 14.7 µM | [5] 2.11 µM | [6] 9 µM | [7] 12.2 µM | [9] 20 µM | [10] 7.24 µM | [11] 20.7 µM | [12] 6.75 µM | [13] 2.02 µM | [14] 28.1 µM | [16] 3.51 µM

COc1ccc2cc(S(=O)(=O)N[C@H](CC(=O)N[C@H](Cc3ccc(CN4[C@H](C)CCC[C@@H]4C)cc3)C(=O)N(C)C(C)C)c3ccc4c(c3)OCO4)ccc2c1
active: [4] 12.5 µM | [5] 8.16 µM | [6] 24.3 µM | [7] 16.3 µM | [9] 20.8 µM | [11] 5.55 µM | [12] 10.8 µM | [13] 19.1 µM | [16] 19.1 µM
inactive: [1] | [2] | [3] | [18] | [8] | [10] | [14] | [15]

CCN(Cc1cccnc1)C(=O)c1cccc(Cl)c1[C@]1(C)C(=O)N(Cc2ccc(OC)cc2OC)c2ccc(Cl)cc21
active: [2] 6.76 µM | [4] 6.68 µM | [6] 8.86 µM | [7] 5.8 µM | [9] 6.28 µM | [11] 4.34 µM | [12] 4.73 µM | [13] 5.38 µM | [16] 5.48 µM
inactive: [1] | [3] | [5] | [18] | [8] | [14] | [15]

NC(=O)c1nc(-c2cccc(-c3cc(F)ccc3OCC(F)(F)C(F)(F)F)c2)n[nH]1
inactive: [1] | [8]
active: [2] 34.9 µM | [3] 38.8 µM | [4] 35.3 µM | [5] 29.3 µM | [6] 22.6 µM | [7] 34.4 µM | [18] 41.4 µM | [9] 31.9 µM | [11] 42.3 µM | [12] 30.8 µM | [13] 35.2 µM | [14] 34.5 µM | [15] 11.7 µM | [16] 22.6 µM
